Measured values as given in PubChem BioAssay (Tox21).
Inconclusive results are not listed. A structure can be active in one record and inactive in another. Active and inactive are the calls of the source. Unless noted, the call rests on the fitted dose curve; in most records, active means well fitted curve in the direction sought with a large enough effect in the repeat runs; inconclusive means weak or mixed curves; inactive means no such curve, though single readings can be large; an effect the other way counts as inactive or inconclusive.

What was measured:
[1] = qHTS assay to identify small molecule agonists of the estrogen receptor alpha (ER-alpha) signaling pathway in the presence of an antagonist - cell viability counter screen (AID 1259386);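 further: series mostly up to about 92 µM; cells exposed to compounds for 22 h at 37 °C before the viability read; nearly all actives have a fitted effect of over 30% in size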
Outline: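 The test measures whether compounds kill ER-alpha reporter cells (VM7Luc4E2) under antagonist co-treatment (ICI-182,780, 10.0nM). Fluorescence from CellTiter-Fluor is read after a 22hr exposure.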

[2] = target: Progesterone receptor (Homo sapiens) (UniProt P06401); assay: qHTS assay to identify small molecule agonists of the progesterone receptor (PR) signaling pathway (AID 1346784; calls by dose curve; further: nearly all actives have a fitted effect of over 30% in size; further: potency means the concentration at half of the fitted maximal effect)
Chain of Progesterone receptor (Homo sapiens) (P06401 whole entry, looked up): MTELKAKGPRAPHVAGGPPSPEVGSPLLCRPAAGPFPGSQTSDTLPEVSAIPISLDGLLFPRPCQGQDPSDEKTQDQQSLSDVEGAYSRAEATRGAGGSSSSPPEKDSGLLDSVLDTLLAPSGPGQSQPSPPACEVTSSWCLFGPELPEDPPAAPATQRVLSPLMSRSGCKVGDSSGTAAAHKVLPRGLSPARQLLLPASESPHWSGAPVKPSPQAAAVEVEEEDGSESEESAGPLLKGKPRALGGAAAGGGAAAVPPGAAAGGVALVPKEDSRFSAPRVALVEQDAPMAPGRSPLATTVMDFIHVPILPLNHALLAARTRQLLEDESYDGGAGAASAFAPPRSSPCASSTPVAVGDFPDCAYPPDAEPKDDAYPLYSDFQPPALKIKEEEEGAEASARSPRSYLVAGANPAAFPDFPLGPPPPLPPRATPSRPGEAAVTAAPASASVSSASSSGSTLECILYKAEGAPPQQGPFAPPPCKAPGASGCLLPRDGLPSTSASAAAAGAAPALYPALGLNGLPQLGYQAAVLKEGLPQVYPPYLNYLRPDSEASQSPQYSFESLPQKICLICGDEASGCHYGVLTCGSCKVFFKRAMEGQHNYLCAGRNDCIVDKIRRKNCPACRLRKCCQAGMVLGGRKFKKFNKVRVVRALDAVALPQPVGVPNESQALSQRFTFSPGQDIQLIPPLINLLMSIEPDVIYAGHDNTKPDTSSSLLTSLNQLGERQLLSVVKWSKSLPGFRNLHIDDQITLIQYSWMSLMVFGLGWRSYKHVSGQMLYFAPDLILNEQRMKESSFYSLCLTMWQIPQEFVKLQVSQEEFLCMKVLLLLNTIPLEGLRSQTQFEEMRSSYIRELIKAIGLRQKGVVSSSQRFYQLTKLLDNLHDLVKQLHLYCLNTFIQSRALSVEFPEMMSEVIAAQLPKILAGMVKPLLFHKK
Outline: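 PR-UAS-bla HEK 293T cells carrying a UAS-driven beta-lactamase reporter were seeded in medium with 2% charcoal-stripped FBS, preincubated 6 hr at 37C, then exposed to compounds in DMSO for 16 hr; agonism was read by LiveBLAzer B/G FRET fluorescence.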

[3] = target: Progesterone receptor (Homo sapiens) (UniProt P06401); assay: qHTS assay to identify small molecule antagonists of the progesterone receptor (PR) signaling pathway (AID 1346795; active means well fitted inhibition curve with a large enough effect in the signal ratio in the repeat runs, not every such curve was filed as active; the % refers to the signal ratio)
Outline: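 PR-UAS-bla HEK293T cells carrying a UAS-driven beta-lactamase reporter were plated in medium with 2% charcoal-stripped FBS and rested 6 hr at 37C. Compounds were added with 1 nM R5020 (final) for 16 hr, then FRET substrate loaded 2 hr at room temperature.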

[4] = qHTS assay to identify small molecule antagonists of the progesterone receptor (PR) signaling pathway - cell viability counter screen (AID 1346798); further: series mostly up to about 92 µM; nearly all actives have a fitted effect of over 50% in size
Outline: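 PR-UAS-bla HEK293T cells in medium with 2% charcoal-stripped FBS were treated with compounds plus R5020 for 16 hr at 37C. Cell viability was then read by CellTiter-Glo luminescence after 30 min at room temperature in the same wells.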

[5] = qHTS assay to identify small molecule agonists of the progesterone receptor (PR) signaling pathway - cell viability counter screen (AID 1346799; calls by dose curve; further: nearly all actives have a fitted effect of over 45% in size)
Outline: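 PR-UAS-bla HEK293T cells, 3,000 per well in medium with 2% charcoal-stripped FBS, were preincubated 6 hr at 37C, then exposed to compounds for 16 hr; viability was read as CellTiter-Glo luminescence after 30 min at room temperature.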

[6] = qHTS assay to identify small molecule antagonists of the TGF-beta/Smad signaling pathway - cell viability counter screen (AID 1346824); further: nearly all actives have a fitted effect of over 50% in size
Outline: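 Cytotoxicity counter-screen run in the same wells as the beta-lactamase Smad reporter read: CellTiter-Glo luminescence after 30 min at room temperature. HEK 293T SBE-bla cells had 5 hr compound exposure at 37 C with TGF-beta1 (0.25 ng/mL stock).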

[7] = qHTS assay to identify small molecule agonists of the TGF-beta/Smad signaling pathway - cell viability counter screen (AID 1346829); further: top concentration of the series differs between compounds; nearly all actives have a fitted effect of over 45% in size
Outline: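 Tox21 qHTS format: SBE-bla HEK 293T cells treated with DMSO-dissolved compounds for 5 hr; CellTiter-Glo luminescence after 30 min at room temperature.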

[8] = qHTS assay to identify small molecule agonists of the TGF-beta/Smad signaling pathway (AID 1346859; active means well fitted activation curve with a large enough effect in the signal ratio in the repeat runs, not every such curve was filed as active; the % refers to the signal ratio; further: series mostly up to about 77 µM)
Outline: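 HEK 293T cells stably carrying a beta-lactamase reporter driven by the Smad binding element were seeded overnight, exposed to DMSO-dissolved compounds for 5 hr at 37 C, 5% CO2, then loaded with FRET substrate for 2 hr at room temperature.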

[9] = target: Thyrotropin-releasing hormone receptor (Homo sapiens) (UniProt P34981); assay: qHTS assay to identify small molecule antagonists of the thyrotropin-releasing hormone receptor (TRHR) signaling pathway (AID 1346877; active means well fitted inhibition curve with a large enough effect in the repeat runs, not every such curve was filed as active; further: series mostly up to about 51 µM)
Chain of Thyrotropin-releasing hormone receptor (Homo sapiens) (P34981 whole entry, looked up): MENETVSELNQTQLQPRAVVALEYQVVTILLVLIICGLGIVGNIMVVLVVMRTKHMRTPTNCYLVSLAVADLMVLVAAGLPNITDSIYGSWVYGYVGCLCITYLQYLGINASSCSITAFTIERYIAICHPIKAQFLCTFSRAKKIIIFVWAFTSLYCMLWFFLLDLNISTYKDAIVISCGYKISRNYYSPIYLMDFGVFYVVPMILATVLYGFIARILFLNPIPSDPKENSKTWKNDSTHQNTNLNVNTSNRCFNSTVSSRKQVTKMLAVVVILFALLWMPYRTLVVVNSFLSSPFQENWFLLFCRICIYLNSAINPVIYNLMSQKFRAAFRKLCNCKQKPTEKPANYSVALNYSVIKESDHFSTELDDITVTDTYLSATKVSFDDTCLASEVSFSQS
Outline: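 Overnight-plated (18 h, 37 °C) HEK293 cells expressing TRHR were dye-loaded 2 h, treated with compound, then stimulated with TRH at 1 nM final. Fluorescence intensity was captured every second for 3 min.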

[10] = target: Thyrotropin-releasing hormone receptor (Homo sapiens) (UniProt P34981); assay: qHTS assay to identify small molecule agonists of the thyrotropin-releasing hormone receptor (TRHR) signaling pathway (AID 1346891; calls by dose curve; further: series mostly up to about 58 µM)
Outline: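 TRHR-expressing HEK293 cells were plated 18 h at 37 °C/5% CO2, loaded with calcium dye 2 h at 37 °C, then given compound in DMSO; fluorescence was read kinetically for 3 min at 1 s intervals.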

[11] = Human pregnane X receptor (PXR) small molecule agonists, qHTS cell viability counter screen (AID 1346977); further: nearly all actives have a fitted effect of over 50% in size
Outline: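 PXR-Luc HepG2 cells in medium with 5% charcoal-stripped FBS were pre-incubated 5hr, then exposed to compounds for 24hr at 37C. Viability was read in the same wells by CellTiter-Fluor fluorescence, reagent added after 23hr with a 1hr incubation.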

[12] = Caspase-3/7 induction in HepG2 cells by small molecules, qHTS assay (AID 1346978); further: nearly all actives have a fitted effect of over 15% in size
Outline: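 Caspase-3/7 induction was measured by Caspase-Glo 3/7 luminescence (30 min, room temperature) after a 17 hr compound exposure of wild-type HepG2 cells seeded at 2,000 per well and pre-incubated 5 hr.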

[13] = Caspase-3/7 induction in CHO-K1 cells by small molecules, qHTS cell viability counter screen (AID 1346979); further: nearly all actives have a fitted effect of over 35% in size; further: potency means the concentration at half of the fitted maximal effect
Outline: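 Wild-type CHO-K1 cells were seeded at 1,500 per well, rested 5hr at 37 C, then exposed to compounds in DMSO. After 16hr, CellTiter-Fluor reagent was added and fluorescence read 1hr later as the viability measure.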

[14] = Caspase-3/7 induction in CHO-K1 cells by small molecules, qHTS assay (AID 1346980); further: nearly all actives have a fitted effect of over 15% in size
Outline: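 Luminescent Caspase-Glo 3/7 read (30min, room temperature) quantified apoptosis induction. Cells were wild-type CHO-K1, treated with compound for 17hr at 37 C and 5% CO2.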

[15] = target: Nuclear receptor subfamily 1 group I member 2 (Homo sapiens) (UniProt O75469); assay: Human pregnane X receptor (PXR) small molecule agonists, qHTS assay (AID 1346982); further: nearly all actives have a fitted effect of over 35% in size; further: potency means the concentration at half of the fitted maximal effect
Chain of Nuclear receptor subfamily 1 group I member 2 (Homo sapiens) (O75469 whole entry, looked up): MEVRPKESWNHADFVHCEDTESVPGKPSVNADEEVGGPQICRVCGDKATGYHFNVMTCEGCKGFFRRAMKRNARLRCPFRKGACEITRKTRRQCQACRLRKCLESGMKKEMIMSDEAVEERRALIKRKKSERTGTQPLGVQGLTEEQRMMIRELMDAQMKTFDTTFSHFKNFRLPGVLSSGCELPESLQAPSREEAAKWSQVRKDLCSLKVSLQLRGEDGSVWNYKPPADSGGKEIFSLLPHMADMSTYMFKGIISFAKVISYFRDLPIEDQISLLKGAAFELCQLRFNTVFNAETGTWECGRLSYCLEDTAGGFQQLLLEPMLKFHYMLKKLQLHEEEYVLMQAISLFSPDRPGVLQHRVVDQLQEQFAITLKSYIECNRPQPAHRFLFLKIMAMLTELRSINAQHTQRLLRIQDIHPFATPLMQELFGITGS
Outline: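 Stable HepG2 line reporting PXR-mediated CYP3A4 expression via luciferase. Treatment: 24 hr with compounds in DMSO at 37 C. Detection: ONE-Glo luminescence.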

[16] = target: Acetylcholinesterase (Homo sapiens) (UniProt P22303); assay: Acetylcholinesterase (AChE) small molecule antagonists: colormetric cell-based qHTS assay (AID 1347395; calls by dose curve; further: nearly all actives have a fitted effect of over 30% in size; further: potency means the concentration at half of the fitted maximal effect)
Chain of Acetylcholinesterase (Homo sapiens) (P22303 whole entry, looked up): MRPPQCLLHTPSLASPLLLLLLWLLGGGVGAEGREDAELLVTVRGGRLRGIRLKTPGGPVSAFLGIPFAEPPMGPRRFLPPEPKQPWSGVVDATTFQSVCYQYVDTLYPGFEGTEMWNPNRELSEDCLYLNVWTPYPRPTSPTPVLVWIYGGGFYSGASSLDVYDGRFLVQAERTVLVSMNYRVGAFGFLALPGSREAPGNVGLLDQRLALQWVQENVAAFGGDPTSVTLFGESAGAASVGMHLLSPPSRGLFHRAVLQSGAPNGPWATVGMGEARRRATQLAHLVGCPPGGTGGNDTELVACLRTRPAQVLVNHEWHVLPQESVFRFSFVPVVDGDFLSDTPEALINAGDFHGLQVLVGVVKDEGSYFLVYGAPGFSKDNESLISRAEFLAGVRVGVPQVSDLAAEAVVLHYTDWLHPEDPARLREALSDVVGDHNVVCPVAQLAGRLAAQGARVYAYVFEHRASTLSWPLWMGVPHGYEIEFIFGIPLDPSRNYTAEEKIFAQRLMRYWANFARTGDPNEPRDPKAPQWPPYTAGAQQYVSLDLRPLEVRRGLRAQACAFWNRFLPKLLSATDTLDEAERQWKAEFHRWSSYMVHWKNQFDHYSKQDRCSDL
Outline: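 SH-SY5Y cells, plated overnight at 37 C, were exposed to compounds for 30 min at 37 C and 5% CO2. Acetylthiocholine plus DTNB was then added, and thiocholine from endogenous AChE was quantified colorimetrically after 90 min at 37 C.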

[17] = Caspase-3/7 induction in HepG2 cells by small molecules, qHTS cell viability counter screen (AID 1346981); further: series mostly up to about 92 µM; nearly all actives have a fitted effect of over 30% in size
Outline: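 Treatment of HepG2 cells with DMSO-delivered compounds ran 16 hr at 37 C following a 5-hr pre-incubation of 2,000 cells/well. CellTiter-Fluor fluorescence, read after 1 hr, served as the viability measure in a qHTS format.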

[18] = target: Nuclear receptor subfamily 1 group I member 2 (Rattus norvegicus) (UniProt Q9R1A7); assay: Rat pregnane X receptor (rPXR) activation by small molecules, qHTS assay (AID 1346983); settings: rPXR luciferase reporter cells, One-Glo luminescence, 24 h; stronger effect = higher value; further: nearly all actives have a fitted effect of over 20% in size
Chain of Nuclear receptor subfamily 1 group I member 2 (Rattus norvegicus) (Q9R1A7 whole entry, looked up): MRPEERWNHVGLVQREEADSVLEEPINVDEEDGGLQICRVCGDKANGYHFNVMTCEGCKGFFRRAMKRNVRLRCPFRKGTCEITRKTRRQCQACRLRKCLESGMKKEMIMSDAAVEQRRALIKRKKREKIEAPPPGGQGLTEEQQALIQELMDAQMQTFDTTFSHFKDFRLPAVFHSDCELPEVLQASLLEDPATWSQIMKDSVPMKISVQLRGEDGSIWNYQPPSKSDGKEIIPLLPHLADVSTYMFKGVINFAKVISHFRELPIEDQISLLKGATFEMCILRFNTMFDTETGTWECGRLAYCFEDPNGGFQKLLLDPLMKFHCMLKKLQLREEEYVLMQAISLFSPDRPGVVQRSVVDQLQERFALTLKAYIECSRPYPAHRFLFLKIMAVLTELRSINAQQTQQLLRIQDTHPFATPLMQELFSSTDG
Outline: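 Luminescent readout (One-Glo luciferase, 30 min room temperature) followed 24 hr compound treatment at 37 C of rPXR cells plated 2,000 per well and preincubated 5hr; qHTS format with compounds delivered in DMSO.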

[19] = target: Nuclear receptor subfamily 1 group I member 2 (Homo sapiens) (UniProt O75469); assay: CYP3A4 induction through human pregnane X receptor (PXR) by small molecules, qHTS assay (AID 1346984); further: nearly all actives have a fitted effect of over 40% in size
Outline: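 After 24 h at 37C with compound, DPX-2 cells (HepG2, co-transfected PXR response element and CYP3A4 promoter-luciferase) got 3uM final P450-Glo Luciferin-IPA for 3 h; One-Glo luminescence followed.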

[20] = target: Nuclear receptor subfamily 1 group I member 2 (Homo sapiens) (UniProt O75469); assay: Human pregnane X receptor (PXR) activation by small molecules, qHTS assay (AID 1346985); further: nearly all actives have a fitted effect of over 40% in size
Outline: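 DPX-2 cells (HepG2 co-transfected with a PXR response element and a CYP3A4-promoter luciferase construct) were seeded at 2,000 per well, rested 5 hr at 37C, then exposed to DMSO-dissolved compounds for 24 hr. Activation was read as luciferase luminescence.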
On the % scale 0 is the no-effect control and ±100 the full control effect.

O=C1CC(=O)NC(=O)N1
inactive: Potency [1] | Potency [2] | Potency [3] | Potency [4] | Potency [5] | outcome [6] | Potency [7] | outcome [8] | Potency [9] | outcome [10] | Potency [11] | outcome [12] | Potency [13] | outcome [14] | Potency [15] | Potency [16]

CCOC(=O)N(C)N=O
inactive: Potency [1] | Potency [2] | Potency [3] | Potency [4] | Potency [5] | outcome [6] | Potency [7] | outcome [8] | Potency [9] | outcome [10] | Potency [11] | outcome [12] | Potency [13] | outcome [14] | Potency [17] | Potency [15] | Potency [16]

CN(C)C(=O)Oc1cc(OC(=O)N(C)C)cc(C(O)CNC(C)(C)C)c1 (stereo not drawn)
inactive: Potency [1] | Potency [2] | Potency [3] | Potency [4] | Potency [5] | outcome [6] | Potency [7] | outcome [8] | Potency [9] | outcome [10] | Potency [11] | outcome [12] | Potency [13] | outcome [14] | Potency [17] | Potency [15] | max activation [18] -1.43% | Potency [19] | Potency [20] | Potency [16]

CCCCCCCC(=O)Cl
inactive: Potency [1] | Potency [2] | Potency [3] | Potency [4] | Potency [5] | outcome [6] | Potency [7] | outcome [8] | Potency [9] | outcome [10] | Potency [11] | outcome [12] | outcome [14] | Potency [16]
active: Potency [13] 49 µM | Potency [15] 61.6 µM

CCOC(=O)CC(SP(=S)(OC)OC)C(=O)OCC (stereo not drawn)
12.2 µM (active) and inactive: Potency [15]
inactive: Potency [1] | Potency [3] | Potency [4] | Potency [5] | outcome [6] | Potency [7] | outcome [8] | Potency [9] | outcome [10] | Potency [11] | outcome [12] | Potency [13] | outcome [14] | Potency [17] | max activation [18] 0.377% | Potency [19] | Potency [20]
62.1 µM (active) and inactive: Potency [16]
1.37 µM (active) and inactive: Potency [2]

O=C/C=C/c1ccco1
inactive: Potency [1] | Potency [2] | Potency [3] | Potency [4] | Potency [5] | outcome [6] | Potency [7] | outcome [8] | Potency [9] | outcome [10] | Potency [11] | outcome [12] | Potency [13] | outcome [14] | Potency [15] | Potency [16]

Clc1cc2c(cc1Cl)Oc1cc(Cl)c(Cl)cc1O2
inactive: activity change, negative = cytotoxicity [1] 0.532% [at 0.349 µM] | activation [2] 2.35% [at 0.349 µM] | activity change, negative = inhibition [3] 5.7% [at 0.348 µM] | activity change, negative = cytotoxicity [4] -11.1% [at 0.348 µM] | activity change, negative = cytotoxicity [5] 4.69% [at 0.349 µM] | viability change, negative = cytotoxic [6] -2.55% [at 0.29 µM] | activity change, negative = cytotoxicity [7] 9.06% [at 0.29 µM] | activation [8] 2% [at 0.29 µM] | activity, negative = inhibition [9] 2.75% [at 0.194 µM] | activation [10] -0.214% [at 0.218 µM] | activity change, negative = cytotoxicity [11] -5.16% [at 0.349 µM] | caspase activation [12] 2.22% [at 0.349 µM] | activity change, negative = cytotoxicity [13] 8.13% [at 0.349 µM] | caspase-3/7 activation [14] 0.0442% [at 0.349 µM] | activity change, negative = cytotoxicity [17] -3.38% [at 0.349 µM] | activation [15] -4.83% [at 0.349 µM] | activity, negative = inhibition [16] -1.29% [at 0.435 µM]

CCC1(CC)C(=O)C=CNC1=O
inactive: Potency [1] | Potency [2] | Potency [3] | Potency [4] | Potency [5] | outcome [6] | Potency [7] | outcome [8] | Potency [9] | outcome [10] | Potency [11] | outcome [12] | Potency [13] | outcome [14] | Potency [15] | Potency [16]
